An excerpt weighted towards active compounds, which were near 3.6% of everything screened.
NTMT1 inh = inhibitors of human N-terminal methyltransferase NTMT1; Q9BV86; NTMT1 MTase-Glo SAH luminescence, purified enzyme; Potency, µM (top dose mostly 114 µM), for inactives: top-dose activity change, negative = inhibition, hits mostly inhibitors; actives 2.5% (n = 59,000); AID 1645870;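 further: potency means the concentration at half of the fitted maximal effect; plate controls were DMSO vehicle for no effect and no enzyme for full effect; nearly all actives have a fitted effect of over 65% in size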
Target sequence (Q9BV86 whole entry, looked up): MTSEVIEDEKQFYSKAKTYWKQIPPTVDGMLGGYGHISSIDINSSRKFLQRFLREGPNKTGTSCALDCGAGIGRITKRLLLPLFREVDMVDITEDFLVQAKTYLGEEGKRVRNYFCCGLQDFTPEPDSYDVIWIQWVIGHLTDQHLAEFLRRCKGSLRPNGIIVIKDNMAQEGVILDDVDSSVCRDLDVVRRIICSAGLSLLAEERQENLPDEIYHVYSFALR
GPR32 ag = agonists of human resolvin D1 receptor DRV1 (GPR32); AID 1346428; activation, % at 76.9 µM; actives 2.5% (n = 48,000); CHO-K1 GPR32 beta-arrestin PathHunter luminescence, 90 min; zero percent set by DMSO-only wells;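 active means activation of at least 60% and not above a set upper limit, about 1 call in 100 departs from these limits; inconclusive means activation of 40% to 60%, or above that upper limit; inactive means activation under 40%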; further: 0% is about no effect
Target sequence (O75388 whole entry, looked up): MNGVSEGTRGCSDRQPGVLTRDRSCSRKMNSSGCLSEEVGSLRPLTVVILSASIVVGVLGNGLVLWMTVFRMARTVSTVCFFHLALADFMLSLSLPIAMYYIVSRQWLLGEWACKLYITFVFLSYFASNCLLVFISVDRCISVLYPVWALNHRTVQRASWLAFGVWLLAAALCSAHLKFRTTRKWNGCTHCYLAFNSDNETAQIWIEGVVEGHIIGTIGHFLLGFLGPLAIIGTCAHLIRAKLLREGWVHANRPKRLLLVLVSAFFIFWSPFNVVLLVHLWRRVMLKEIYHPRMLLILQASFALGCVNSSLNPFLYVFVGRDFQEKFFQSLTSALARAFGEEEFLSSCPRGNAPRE
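GPR32 activation in stably transfected CHO-K1 cells, detected as beta-arrestin recruitment by enzyme-fragment complementation. Compound exposure: 90 min, 37 °C.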
GALC G270D act = galactocerebrosidase G270D activity enhancement, cell-based | P54803 | 145M-Twi-hGALC-G270D cells (Twitcher mouse brain line with human GALC G270D), HMU-beta-Gal fluorescence, 48 h | Potency, µM (series often up to 57.5 µM), usual class: activators | actives 0.1% (n = 45,000); further: potency means the concentration at half of the fitted maximal effect; 0% is about no effect; nearly all actives have a fitted effect of over 65% in size
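Fluorogenic HMU-b-Gal hydrolysis (0.1 mM final, pH 5.2 citrate-phosphate with 1 mg/mL sodium taurocholate; carbonate stop buffer) measures mutant GALC activity after compound treatment of live 145M-Twi Twitcher brain cells stably carrying human GALC-G270D, with wild-type GALC line alongside; activation sought.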
GALK inhibitor = inhibits human galactokinase | P51570 | recombinant GALK, Kinase-Glo ATP luminescence, 1 h | Potency, µM (series often up to 57.5 µM), inactives show top-dose activity, negative = inhibition, most hits filed as inhibitors | 44,000 tested, under 10 active | AID 1347072;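 further: plate controls were full GALK reaction for no effect and reaction lacking GALK for full effect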
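5 nM GALK with 35 µM ATP and 100 µM galactose in HEPES pH 8.0, MgCl2, NaCl, DTT, BSA; 1 h RT reaction, remaining ATP detected by Kinase-Glo Plus luminescence after 10 min; qHTS concentration series.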
B2AR arrestin ag = ADRB2 beta-arrestin recruitment | P07550 | HTLA Tango cells, beta-arrestin recruitment, luciferase luminescence, 18 h | Potency, µM (series often up to 46.1 µM), actives largely listed as activators | 44,000 tested, under 10 active;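 further: potency means the concentration at half of the fitted maximal effect; 0% = DMSO and full agonism = EC100 isoproterenol or metaproterenol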
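Receptor–beta-arrestin recruitment read by tTA-responsive luciferase: compound titrations (up to 46 µM) incubated 18 h with Tango cells, then luminescent substrate 15 min at room temperature. Concentration-response fits classified by r2, efficacy and activity.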
PTAP-TSG101 blk = blocks PTAP binding to human TSG101, validation | Q99816 | Fluorescence polarization, FITC-PTAP peptide/Tsg101, 20 min | Potency, µM (series often up to 115 µM), actives largely listed as inhibitors | 44,000 tested, under 10 active | AID 1347069; further: potency means the concentration at half of the fitted maximal effect; 0% is about no effect
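FITC-labeled PTAP peptide (50 nM final) binding to Tsg101 binding domain (10 uM final) read by fluorescence polarization after 20 min at r.t. in HEPES pH 7.5 buffer. Actives by CRC class, <25 µM.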
NNMT inh = blocks human NNMT methyltransferase; shares compounds with NTMT1 inh; NNMT MTase-Glo luminescence, SAH detection; Potency, µM (series often up to 57.1 µM), for the others: top-dose activity, negative = inhibition, usual class: inhibitors; actives 10% (n = 120); AID 1645878
* marks the source's active call; other numbers are inactive results; i = inactive; ? = inconclusive; / = not tested or not shown; ! = not confirmed by another sample; [ ] = dose if it differs, or a comment. Unless noted, the call rests on the fitted dose curve; in most records, active means well fitted curve in the direction sought with a large enough effect; inconclusive means small, poorly fitted or top-dose-only effect, or another doubt; inactive means no such curve, though single readings can be large; an effect the other way counts as inactive or inconclusive.

SMILES	NTMT1 inh	GPR32 ag	GALC G270D act	GALK inhibitor	B2AR arrestin ag	PTAP-TSG101 blk	others
Cc1ccccc1-c1nc(CN2C(=O)CN=C(c3ccccc3)c3ccccc32)c(C)o1	4%	-20	i	-11%	i	i
C=C[C@@H]1CN2CCC1C[C@@H]2[C@@H](O)c1ccnc2ccccc12 (some centres undefined)	13%[57.5 µM]	/	/	/	/	/
CC[C@]1(O)CC[C@H]2[C@@H]3CCC4=CCCC[C@@H]4[C@H]3CC[C@@]21C	13µM*	?	i	/	/	/
CC(=O)O[C@H]1C(=O)[C@]2(C)C(O)C[C@H]3OC[C@@]3(OC(C)=O)[C@H]2[C@H](OC(=O)c2ccccc2)[C@]2(O)C[C@H](O)C(C)=C1C2(C)C (some centres undefined)	-1%[12.6 µM]	/	/	/	/	/
Cc1cccc(-c2nc(CN3C(=O)CN=C(c4ccccc4)c4ccccc43)c(C)o2)c1	-3%	63*	i	-3%	i	i
C=CC(C)(O)CC/C=C(\C)C(=O)O[C@H]1[C@H](O)[C@@H](CO)O[C@@H](OC(=O)[C@]23CCC(C)(C)CC2C2=CCC4[C@@]5(C)CC[C@H](O[C@@H]6O[C@H](CO[C@@H]7OC[C@H](O)[C@H](O)[C@H]7O[C@@H]7OC[C@@H](O)[C@H](O)[C@H]7O)[C@@H](O)[C@H](O)[C@H]6O)C(C)(C)C5CC[C@@]4(C)[C@]2(C)CC3)[C@@H]1OC1OC(C)C(O[C@@H]2OC[C@@H](O)[C@H](O[C@@H]3OC[C@@H](O)[C@H](O)[C@H]3O)[C@H]2O)C(O)C1O (some centres undefined)	11%[6.45 µM]	/	/	/	/	/
[Cl][In]([Cl])[Cl]	3.2µM*	33	i	/	/	/
Nc1ccccc1	20µM*	-1	i	/	/	/
COc1ccc(Cc2nccc3cc(OC)c(OC)cc23)cc1OC	-5%	119*!	i	/	/	/
COC[C@]12CN(C)C3C4[C@H](OC)[C@H]1C3(C(OC)C[C@H]2O)[C@H]1C[C@@]2(O)[C@H](OC(=O)c3ccccc3)[C@@H]1[C@]4(O)[C@@H](O)[C@@H]2OC (some centres undefined)	-16%[57.5 µM]	/	/	/	/	/
CCCCN1[C@@H]2CC[C@H]1CC(OC(c1ccc(F)cc1)c1ccc(F)cc1)C2 (some centres undefined)	-4%[57.5 µM]	/	/	/	/	/
Nc1ccc(N)cc1	?	-65	i	/	/	/
Nc1ccn(CC(CO)OCP(=O)(O)O)c(=O)n1 (centres undefined)	17%	/	/	/	/	/
CCOC(=O)c1ccc(NC(=O)c2sc3nc4c(cc3c2N)N2CCC4CC2)cc1	-11%	20	14µM*	-2%	i	i
COC1CC(OC2CCC3(C)C(=CCC4C3CCC3(C)C(C(C)OC5OC(COC6OC(CO)C(O)C(O)C6O)C(O)C(O)C5O)CCC43O)C2)OC(C)C1OC1OC(C)C(O)C(OC)C1O (centres undefined)	8%[12.6 µM]	/	/	/	/	/
C=C(CO)[C@@]12O[C@@H]1[C@@]1(C)C(=CC2=O)CC[C@@H](O)[C@@H]1C	-9%[57.5 µM]	/	/	/	/	/
COc1ccc2c(c1OC)CN1CCc3cc4c(cc3C1C2)OCO4 (centres undefined)	-1%	68*	i	/	/	/
Cc1ccc([N+](=O)[O-])[c]2c1[O][Hg]2	0.89µM*	26	i	/	/	/
C/C=C(/C)C(=O)O[C@H]1[C@@H]2[C@H](C)C(=O)O[C@@H]2C[C@@H](C)[C@@H]2C=CC(=O)[C@]21C	4%[29.8 µM]	/	/	/	/	/
CC1CCCC(=O)CCC/C=C/c2cc(O)cc(O)c2C(=O)O1 (centres undefined)	7.9µM*	/	/	/	/	/	NNMT inh=?
CCc1ccc(NC(=O)Cn2c(=O)oc3cc(S(=O)(=O)NCc4ccccc4)ccc32)cc1	3%	73*	i[11.5 µM]	-3%	i	i
Cc1c(C(c2ccc(F)cc2)c2c(O)c3ccccc3oc2=O)c(=O)n(-c2ccccc2)n1C (centres undefined)	9%	7	i	-1%	i	i
CN1CCc2cc3c(cc2C1C1OC(=O)c2c1ccc1c2OCO1)OCO3 (centres undefined)	-5%[29.8 µM]	/	/	/	/	/
O=c1oc2ccccc2c(O)c1C(CC(O)c1ccc(-c2ccc(Br)cc2)cc1)c1ccccc1 (centres undefined)	89µM*	82*	i	/	/	/
